# About 83,000 compounds went through this panel and 20% of them were active in at least one assay; those are over-represented in the sample as a whole.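 How to read the values: 0–100, growth inhibition (40 = 60% inhibited); 0, no net growth; -100 to 0, cell death (-40 = 40% of starting cells died; -100 = all dead).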 Values without a mark were called inactive. Active and inactive are the calls of the source. The calls were made as follows: active = growth percent below 10; inactive = the rest.
# System: SW-620 colon
# Assay: NCI-60 one-dose screen, 48 h (100 = growth as untreated, 0 = no growth, -100 = all killed)
# Settings: 10 µM unless noted
row,SMILES,growth
1,C#C[C@]1(O)CC[C@H]2[C@@H]3CC=C4c5sc(NCc6ccccc6)nc5CC[C@]4(C)[C@H]3CC[C@@]21C,52.7%
2,Cn1cc(-c2cc3ncnc(Nc4ccc(NC(=O)Nc5cc(C(C)(C)C)on5)cc4)c3s2)cn1,24.4%
3,CCc1cccc2c3c(sc12)C(c1ccc(F)cc1)C(C#N)=C(/N=C/c1ccc(Cl)cc1)O3 (stereo not given),37.6%
4,C1=CC(c2nn3c(-c4ccccc4)nnc3s2)=Cc2ccccc2O1,16.6%
5,Cc1ccc(-c2csc(N/N=C/c3cccs3)n2)cc1,108%
6,C#C[C@]1(O)CC[C@H]2[C@@H]3CC=C4c5sc(Nc6ccc(C)cn6)nc5CC[C@]4(C)[C@H]3CC[C@@]21C,-53.1% (active)
7,COC(=O)c1ccc(NC2=C(Cl)C(=O)c3nc(C)ccc3C2=O)cc1,18.3%
8,CCCCCN1C(=O)/C(=c2\sc3n(c2=O)C2C(NN=3)N(CC)C(=O)N2CC)c2cccc(C)c21 (stereo not given),43.5%
9,COc1ccc(/C(=N\N=C(N)N)c2ccc(Cl)cc2)cc1OC,73.6%
10,CCCCCC[n+]1ccc(SCC(=O)n2ccc3ccccc32)c2ccccc21,92.1%
11,NCCNC(=O)c1cccc(COc2ccccc2NC(=O)c2cc(Br)c(Br)[nH]2)c1,35.1%
12,CC1CCN(CC(=O)Nn2c(COc3ccccc3)nc3ccccc3c2=O)CC1,57.2%
13,CC(C)(C)Nc1nc2c(OCCc3ccccc3)cccn2c1-c1ccc([N+](=O)[O-])cc1,77.6%
14,CC(C)(C)OC(=O)NCc1ccc(CNc2c([N+](=O)[O-])cnc3ccccc23)cc1,89.6%
15,NC(=O)n1c(=O)n(-c2cccc(C(F)(F)F)c2)c(=O)c2cc(-c3ccc(F)cc3F)ccc21,14.1%
16,CN1CCN(Cc2ccc(NC(=O)c3cncc(C#Cc4cnc5ccc(OCCCS(C)(=O)=O)nn45)c3)cc2C(F)(F)F)CC1,1.18% (active)
17,COc1ccc(NC2=C(Br)C(=O)C(C)=C(C)C2=O)cc1OC,107%
18,O=C1[C@@H]2Cc3c([nH]c4ccccc34)[C@H](c3ccc(Cl)cc3)N2C(=O)CN1C1CCN(Cc2ccccc2)CC1,61.3%

row,SMILES,growth
1,CCOc1cccc(/C(N)=N/C(N)=N/c2nc3ccccc3s2)c1,102%
2,O=C1CSC(c2cn(-c3ccccc3)nc2-c2ccc(Cl)cc2)N1c1ccccc1 (stereo not given),120%
3,CC(Nc1c(C#N)cnc2ccc(-c3cncc(-c4n[nH]c(=O)o4)c3)cc12)c1ccccc1 (stereo not given),18.7%
4,CCCCN1C(=O)/C(=c2\sc3n(c2=O)C2C(NN=3)N(CC)C(=O)N2CC)c2cccc(C)c21 (stereo not given),39.7%
5,Brc1cc(-c2cc(-c3ccc4c(c3)OC=CO4)[nH]n2)cs1,82.1%
6,N#C/C(=C\c1cccc2c1OCO2)C(=O)Nc1sc2c(c1C#N)CCCC2,106%
7,CN1CCN(Cc2ccc(NC(=O)c3cncc(C#Cc4cnc5ccc(O[C@@H]6CCOC6)nn45)c3)cc2C(F)(F)F)CC1,-28% (active)
8,CCN(CC)CCOc1ccc(C(=C(C)c2ccc(OC)cc2)c2ccc(OCCN(CC)CC)cc2)cc1,-35.7% (active)
9,O=c1nc(Nc2ccc([N+](=O)[O-])cc2O)sc2ccccc12,22.3%
10,O=C(CCCCCCNC(=O)c1csc(Br)n1)NO,7.18% (active)
11,COC(=O)[C@@H](Cc1c[nH]c2ccccc12)NC(=O)CCCCOc1cc(O)c2c(=O)cc(-c3ccccc3)oc2c1,95.8%
12,Clc1cccc(/C=N/Nc2nc(N/N=C/c3cccc(Cl)c3)nc(N3CCCCC3)n2)c1,103%
13,COC(=O)c1ccc(NC2=C(Cl)C(=O)C(C)=C(C)C2=O)cc1,35.5%
14,O=C(CSc1nnc(-c2ccc(Cl)cc2)n1-c1ccccc1)Nc1ccccc1Cl,51.6%
15,CN(C)CCNc1ccc2ncc(C#Cc3cncc(C(=O)Nc4ccc(CN5CCN(C)CC5)c(C(F)(F)F)c4)c3)n2n1,-6.29% (active)
16,Cc1cc(=O)oc2cc(OCCCOc3ccc(/C=C/C(=O)Nc4ccc(Br)cc4)cc3)ccc12,57.2%
17,CC(=O)OC[C@@]12Oc3c(cccc3-c3ccc(O)c4c3O[C@]3(COC(C)=O)C(=C4O)C(=O)C[C@H](C)[C@@H]3OC(C)=O)C(O)=C1C(=O)C[C@H](C)[C@@H]2OC(C)=O,17.8%

# Reference: PubChem BioAssay (NCI)
